Measurements reported in PubChem BioAssay (NCI).
The panel holds about 79,000 compounds, 15% with a hit somewhere; the sample as a whole holds those more often. A number with no mark means an inactive call. Activity calls are given as the source filed them. Cut-off read from the data, not from the text of the source: active = growth inhibition above about 70%; inactive = the rest.

Test: NCI Yeast Anticancer Drug Screen. Data for the cln2 rad14 strain (AID 165);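 note: 0% = growth equal to vehicle treated cultures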
Conditions: S. cerevisiae cln2 rad14 strain, active compounds read high; at 50.0 µM unless noted
Method: Growth inhibition of yeast strains with defined genetic alterations is measured as a screen for potential anti-cancer activity. Selected strains with alterations in DNA damage repair or cell cycle control were exposed to compounds and growth inhibition was measured relative to vehicle treated controls. The strain used in this assay is cln2 rad14

| Compound | growth inhibition |
| --- | --- |
| CCC(=O)CC(=O)CCC(=O)Nc1ccc(Cl)cc1C | -55.2% |
| Oc1ccc(Br)cc1/C=N/c1nc2ccccc2s1.Oc1ccc(Br)cc1/C=N/c1nc2ccccc2s1.[Cu] | 15.3% |
| COC1CN(C(C)(C)C)C1 | 2.65% |
| COc1ccc(OC(C)C(=O)O)c2c(=O)ccccc12 (stereo not given) | 25.2% |
| COc1cc2c(cc1OCc1ccccc1)C(Cc1cc(Br)sc1Br)=NCC2 | 50.3% |
| Nc1nc(CCc2ccc(NC(=O)CBr)cc2)c(CCCCc2ccccc2)c(=O)[nH]1 | 24.2% |
| O=C(C(/C=N/C(=S)NC1C(=O)Nc2ccccc21)=C(/O)c1ccccc1)c1ccccc1 (stereo not given) | 27.5% |
| CCCC(=O)OCC1OC(n2cc(F)c(=O)[nH]c2=O)CC1OC(=O)CCC (stereo not given) | -4.3% |
| [N-]=[N+]=NC1(N=[N+]=[N-])C(=O)Nc2ccccc2C1=O (stereo not given) | 3.65% |
| Cc1c(CCCl)c(N=P(c2ccccc2)(c2ccccc2)c2ccccc2)n2c(nc3ccccc32)c1C#N | 12.5% |
| CCOC(=O)c1cnc2c(cnn2CC)c1NCC(C)C | 3.15% |
| CCOc1ccc(/C=C(\C(=O)c2ccccc2)S(=O)(=O)c2ccc(OC)cc2)cc1OC | 5.8% |
| COc1cccc(C2SC(N)=Nc3c2c(C)nn3C(=O)c2ccccc2O)c1 (stereo not given) | 17.6% |
| C[N+](C)(C)c1ccc2[nH]c3ccccc3c2c1 | -27.8% |
| CC(C)(C)OC(=O)CC(NC(=O)OC(C)(C)C)C(=O)NC(C(=O)O)C(O)c1ccccc1 (stereo not given) | -22.9% |
| Brc1ccc(-c2ccccc2)cc1 | 15.1% |
| COc1ccc2cc(N3CCCC3)ccc2c1 | -14.8% |
| N#CC1(OC2CCCCO2)Cc2ccccc2C1 (stereo not given) | -48.9% |
| COc1ccc(Cl)c2c(=O)c3ccccc3[nH]c12 | -35.1% |
| CCCCCCC/C=C/C1CC(=O)OC1=O (stereo not given) | 7.05% |

| Compound | growth inhibition |
| --- | --- |
| CS(=O)(=O)c1cccc(C(=O)O)c1 | -16.1% |
| N#CC(C(=S)Nc1ccccc1)=C1Nc2ccccc2N1 | -2.65% |
| OCC1C(CO)C2CC1C1N=NN(c3ccccc3)C21 (stereo not given) | -11.9% |
| NC(=S)C(=S)N=Cc1c(O)c2ccccc2oc1=O | 18.9% |
| Cc1c(=O)n(C)c2ccccc2[n+]1[O-] | -8.65% |
| O=C(O)c1ccc(NCC(O)COc2ccc([N+](=O)[O-])cc2)cc1 (stereo not given) | 5.4% |
| C/C(=N\NC(=O)Nc1ccc(N=Nc2ccccc2)cc1)c1ccncc1 | 1.5% |
| COc1ccccc1NC(=O)C(/C=N/C(=S)NNC(C)=O)=C(/C)O | -5.9% |
| O=c1oc(-c2ccccc2)nc2c1sc1nc(-c3ccccc3)oc(=O)c12 | 79.8% (active) |
| O=C1CN(Cc2ccc3c(c2)OCO3)NO1 | -4.5% |
| CCOC(=O)C(F)C(=O)OCC | 12.1% |
| C1COC2(OC1)OCCCO2 | -71.5% |
| CN(C)c1ccc(NC(=O)C(c2ccccc2)c2ccccc2)cc1 | -23.8% |
| Nc1ccc(S(=O)(=O)Nc2cc(C(F)(F)F)cc(C(F)(F)F)c2)cc1 | 41.6% |
| O=C(Cc1ccccc1)c1ccccc1C(=O)NCc1ccncc1 | -20.5% |
| OC(Cc1ccc2ccccc2n1)(C(F)(F)F)C(F)(F)F | -3.85% |
| COc1cc(C2NC(C(=O)O)CS2)cc(OC)c1OC (stereo not given) | -19.1% |
| O=C(N[C@@H](CSSC[C@H](NC(=O)OCc1ccccc1)C(=O)O)C(=O)O)OCc1ccccc1 | -3.65% |
| CCC12CCCNC1c1c(n(C)c3ccccc13)C(C(=O)OC)C2 (stereo not given) | 25.6% |
| O=C(O)C(Cc1cccs1)C(=O)O | 41.5% |
